The values that follow come from PubChem BioAssay (EPA / NIEHS).

Inconclusive results are not listed. The source made the active and inactive calls. How the source made its calls, unless noted: active means hit-call score of the fitted dose curve at least 0.9, where 1 is the maximum; inactive means score below 0.9.

Experiment [1] can be described thus: APR_HepG2_CellCycleArrest_24hr: Apredica 24-hour HepG2 Assay for Cell Cycle Arrest (AID 2282905).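 Further: cell cycle arrest scored as ratio of 2N to 4N nuclear DNA content.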 Particulars: imaging, actives raise or lower the signal. In outline: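 Step one: dose HepG2 with test compounds, 0.39–200 uM, 0.5% DMSO, 24 hr. Step two: fix, permeabilize, stain nuclei with Hoechst 33342. Step three: image six fields per well at 20x, quantify DNA content, fit bidirectionally relative to DMSO.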

Experiment [2] in a line: APR_HepG2_NuclearSize_24hr: Apredica 24-hour HepG2 Assay for Nuclear Size (AID 2282907). Particulars: high-content imaging, actives raise or lower the signal. A digest of the protocol:
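After fixation and permeabilization, 24-hr-treated HepG2 cells were stained with Hoechst 33342 and imaged on an ArrayScan (20x). Doses spanned 0.39–200 uM in duplicate. Nuclear diameter changes in either direction were fitted relative to 0.5% DMSO controls.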

The nature of experiment [3]: APR_HepG2_CellLoss_24hr: Apredica 24-hour HepG2 Assay for Cell Loss (AID 2282908).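 Further: fit in both directions so a hit may be cell loss or gain.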 Particulars: high-content imaging. In outline:
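Duplicate wells received compound at ten concentrations (0.39–200 uM; final DMSO 0.5% v/v). After fixation with formaldehyde, nuclei stained with Hoechst 33342 were imaged at 20x. Loss or gain of cell count was fitted relative to DMSO controls.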

The nature of experiment [4]: APR_HepG2_MicrotubuleCSK_24hr: Apredica 24-hour HepG2 Assay for Microtubule CSK Stabilty (AID 2282909). Conditions: HepG2 microtubule cytoskeleton imaging, actives raise or lower the signal. A digest of the protocol:
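Microtubule stability is scored from tubulin immunofluorescence in fixed HepG2 cells imaged at 20x. Cells receive ten compound concentrations up to 200 uM for 24 h; taxol and DMSO serve as positive and negative controls.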

Experiment [5] is described as follows: APR_HepG2_MitoticArrest_24hr: Apredica 24-hour HepG2 Assay for Mitotic Arrest (AID 2282910). Particulars: high-content imaging, actives raise or lower the signal. A digest of the protocol:
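Treatment lasted 24 hr in the human HepG2 line at 0.39–200 uM, solvent held at 0.5% DMSO. Fixed cells were stained with Hoechst 33342 and anti-phospho-histone H3, imaged at 20x, and analysed by gain- or loss-of-signal fitting against DMSO.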

Experiment [6] can be described thus: APR_HepG2_MitoMembPot_24hr: Apredica 24-hour HepG2 Assay for Mitochondrial Membrane Potential (AID 2282911). Particulars: imaging, actives raise or lower the signal. In outline: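 HepG2 human liver cells were exposed 24 hr to compounds at 0.39–200 uM (final DMSO 0.5% v/v) in duplicate. MitoTracker Red CMXRos (250 nM, 30 min) was loaded before formaldehyde fixation; fluorescence was imaged by ArrayScan HCS and fitted bidirectionally versus DMSO.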

The nature of experiment [7]: APR_HepG2_p53Act_24hr: Apredica 24-hour HepG2 Assay for p53 Activation (AID 2282913).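 Further: p53 protein immunofluorescence averaged per cell in HepG2 with Hoechst nuclei.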 Particulars: high-content imaging, actives raise or lower the signal. In outline: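 HepG2 cells exposed 24 hr to compounds at 0.39–200 uM (10 concentrations, duplicate), final DMSO 0.5% v/v. After formaldehyde fixation and Triton permeabilization, p53 was immunolabeled (sheep anti-p53, Cy5 secondary) with Hoechst 33342 nuclear counterstain, then imaged by high-content fluorescence microscopy.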

Experiment [8] in a line: APR_HepG2_CellCycleArrest_72hr: Apredica 72-hour HepG2 Assay for Cell Cycle Arrest (AID 2282914). Particulars: high-content imaging, actives raise or lower the signal. In outline:
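HepG2 cells were exposed to compounds at 0.39–200 uM (0.5% v/v DMSO final, duplicates) for 72 hr, fixed in 3.7% formaldehyde, permeabilized and stained with Hoechst 33342. Nuclear DNA content was quantified by high-content imaging; gain or loss of signal was fitted bidirectionally against DMSO.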

The nature of experiment [9]: APR_HepG2_CellLoss_72hr: Apredica 72-hour HepG2 Assay for Cell Loss (AID 2282915). Particulars: high-content imaging. In outline:
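HepG2 cells were exposed for 72 hr to compounds at 0.39–200 uM (ten concentrations, duplicate) in 0.5% v/v final DMSO. Nuclei were stained with Hoechst 33342 after 3.7% formaldehyde fixation, imaged at 20x, and counted; fits bidirectional versus DMSO.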

Experiment [10] in a line: APR_HepG2_P-H2AX_72hr: Apredica 72-hour HepG2 Assay for H2AX Phosphorylation (AID 2282916).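 Further: phospho-histone H2A.x immunostain intensity per cell marking DNA damage.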 Conditions: imaging, actives raise or lower the signal. A digest of the protocol: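 Phospho-H2A.x imaging endpoint in HepG2 after 72 hr compound exposure (0.39–200 uM, duplicate wells). Activity derived by bidirectional curve fitting with DMSO as baseline.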
Experiment [11] can be described thus: APR_HepG2_MitoMembPot_72hr: Apredica 72-hour HepG2 Assay for Mitochondrial Membrane Potential (AID 2282917). Conditions: imaging, actives raise or lower the signal. In outline: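 HepG2 cells exposed 72 h to compounds at 0.39–200 uM (0.5% v/v DMSO, duplicates); MitoTracker Red CMXRos 250 nM loaded 30 min before 3.7% formaldehyde fixation, imaged by HCS fluorescence. Bidirectional fit versus DMSO.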

The nature of experiment [12]: APR_HepG2_MitoticArrest_72hr: Apredica 72-hour HepG2 Assay for Mitotic Arrest (AID 2282918). Conditions: high-content imaging, actives raise or lower the signal. A digest of the protocol:
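HepG2 cells were exposed for 72 hr to compound at 0.39–200 uM (10 concentrations, duplicate) in 0.5% v/v DMSO, fixed in 3.7% formaldehyde, immunostained for phospho-histone H3 with Hoechst 33342 and imaged by high-content fluorescence; bidirectional fits versus DMSO.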

Experiment [13] in a line: APR_HepG2_MicrotubuleCSK_72hr: Apredica 72-hour HepG2 Assay for Microtubule CSK Stabilty (AID 2282919). Conditions: HepG2 microtubule cytoskeleton, high-content imaging, actives raise or lower the signal. In outline: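 Ten-point dosing (0.39–200 uM, 0.5% DMSO) of HepG2 for 72 hr, with taxol as the cytoskeletal positive control. The cells were formaldehyde-fixed and then stained with alpha-tubulin/Cy5 and Hoechst. Imaging at 20x used a −2 um Z offset for tubulin.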

Experiment [14] in a line: APR_HepG2_P-H2AX_24hr: Apredica 24-hour HepG2 Assay for H2AX Phosphorylation (AID 2282920). Particulars: high-content imaging, actives raise or lower the signal. A digest of the protocol: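 HepG2 human liver cells were exposed for 24 hr to compounds at 0.39–200 uM in duplicate, with 0.5% v/v DMSO final. Fixed cells were immunostained for phospho-histone H2A.x plus Hoechst 33342, imaged by HCS fluorescence, and fitted bidirectionally against DMSO.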

The nature of experiment [15]: APR_HepG2_StressKinase_72hr: Apredica 72-hour HepG2 Assay for Stress Kinase (AID 2282921). Particulars: HepG2 stress kinase (phospho-c-Jun) imaging, actives raise or lower the signal. In outline: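 Stress kinase signal reflects nuclear phospho-c-Jun staining in fixed, permeabilized cells exposed 72 h to compound at 0.39–200 uM; DMSO-normalized, fitted for increases or decreases.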

Experiment [16] is described as follows: APR_HepG2_StressKinase_24hr: Apredica 24-hour HepG2 Assay for Stress Kinase (AID 2282922). Conditions: HepG2 stress kinase (phospho-c-Jun) imaging, actives raise or lower the signal. In outline: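 After 24 hr compound treatment (up to 200 uM, final DMSO 0.5% v/v), HepG2 cells are fixed and multiplex-labeled; phospho-c-Jun intensity is captured by high-content fluorescence imaging and analyzed relative to DMSO.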

A short description of experiment [17]: APR_HepG2_p53Act_72hr: Apredica 72-hour HepG2 Assay for p53 Activation (AID 2282923).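 Further: average cellular p53 protein immunofluorescence intensity in HepG2 cells.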 Particulars: high-content imaging, actives raise or lower the signal. In outline: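 Fixed-cell p53 staining (sheep primary, Cy5 secondary) measured by fluorescence imaging following 72 hr treatment at 0.39–200 uM in 0.5% DMSO; DMSO served as negative control and baseline.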

A short description of experiment [18]: APR_HepG2_MitoMass_72hr: Apredica 72-hour HepG2 Assay for Mitochondrial Mass (AID 2282924).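 Further: MitoTracker Red CMXRos stain intensity per cell imaged as mitochondrial mass.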 Particulars: high-content imaging, actives raise or lower the signal. In outline:
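Steps: treat HepG2 72 hr (0.39–200 uM, duplicate wells); load MitoTracker Red CMXRos, 250 nM, 30 min; fix with 3.7% formaldehyde, permeabilise with 0.5% Triton X-100; capture images, nuclei via Hoechst 33342; fit bidirectionally against DMSO.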

Experiment [19] in a line: APR_HepG2_NuclearSize_72hr: Apredica 72-hour HepG2 Assay for Nuclear Size (AID 2282925). Particulars: high-content imaging, actives raise or lower the signal. A digest of the protocol:
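Compounds (0.39–200 uM, final DMSO 0.5%) were applied to HepG2 for 72 hr. Cells were then formaldehyde-fixed, permeabilized and labelled with Hoechst 33342. Nuclear diameter was quantified from six images per well.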

Experiment [20] can be described thus: ACEA_ER_80hr: ACEA Biosciences xCELLigence Real-Time Cell Analysis on Estrogen Receptor Agonism for Proliferation (AID 2282667; active means hit-call score of the fitted dose curve at least 0.9, where 1 is the maximum). Conditions: T47D proliferation, impedance (xCELLigence), 80 h. A digest of the protocol:
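T47D human breast cells were seeded on electrode plates, monitored overnight, then exposed continuously to compounds in eight-point 1:4 dilutions from 100 uM (max 0.5% DMSO). Impedance-based growth was read at 80 h, fitted upward relative to DMSO.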

For the molecule `O=C1C2(Cl)C3(Cl)C4(Cl)C(Cl)(Cl)C5(Cl)C3(Cl)C1(Cl)C5(Cl)C24Cl` (centres undefined), the half-maximal activity concentration (AC50) in [1] was 44.6 µM (active); in [3], 44.5 µM (active); in experiment [8], 24.7 µM (active); in experiment [9] it was 22.5 µM (active); in experiment [10], 113 µM (active); in [14] it was 46.6 µM (active). Also, the AC50 in experiment [15] was 106 µM (active); in experiment [16], 60.5 µM (active); in experiment [17] it was 10.5 µM (active); in experiment [19] it was 24.1 µM (active). Also, the call in experiment [2], in experiment [4], in experiment [5], in experiment [6], in [7] and in [11] was inactive. The molecule was classed as inactive in experiment [12], in [13] and in experiment [18].

Turning to `c1ccc(N=NNc2ccccc2)cc1`, the outcome in [20] was inactive.

Consider `NNC(=S)NN`, for which the call in experiment [20] was inactive.

Regarding `O=C(Nc1ccc2[nH]ccc2c1)c1cc2cc(F)ccc2n1Cc1cccc(F)c1`, the AC50 is 25.4 µM (active) in experiment [1]; 22.5 µM (active) in experiment [3]; 19.7 µM (active) in [4]; 30.9 µM (active) in [5]; 2.08 µM (active) in experiment [6]; 34.5 µM (active) in [7]. The AC50 in experiment [8] was 35.7 µM (active); in [9], 17.2 µM (active); in experiment [10] it was 27.8 µM (active); in experiment [11], 1.02 µM (active); in [12] it was 22 µM (active); in experiment [14], 38.8 µM (active). Moreover, the AC50 is 19 µM (active) in experiment [17] and 26.9 µM (active) in [18]. In addition, the call in [2], in [13], in experiment [15], in [16] and in experiment [19] was inactive.

Take `C[C@@H]1C[C@@H]([C@H](O)CC2CC(=O)NC(=O)C2)C(=O)[C@@H](C)C1`: the half-maximal activity concentration (AC50) was 1.19 µM (active) in experiment [1]; 0.465 µM (active) in experiment [3]; 21.7 µM (active) in experiment [7]; 7.46 µM (active) in experiment [8]; 0.415 µM (active) in experiment [9]; 0.564 µM (active) in experiment [12]. In addition, the AC50 is 1.11 µM (active) in experiment [13] and 4.8 µM (active) in experiment [17]. The molecule was called inactive in [2], in [4], in experiment [5], in experiment [6], in experiment [10] and in experiment [11]. For the same molecule, the result in experiment [14], in experiment [15], in experiment [16], in [18] and in [19] was inactive.
